Screening data from PubChem.
Gal4-VP16 FLuc = VP16 counterscreen qHTS for inhibitors of ROR gamma transcriptional activity; Potency, µM (doses to about 53.6 µM), inactives show at the top dose activity, negative = inhibition, hits mostly inhibitors; AID 2546, 2010; hit rate 3.5% among 310,000; Drosophila S2 Gal4-VP16 UAS-luciferase, luminescence, 20 h;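 further: Gal4-VP16 expression switched on by copper sulfate through the metallothionein promoter; nearly all actives have a fitted effect of over 50% in size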
RORg inh = qHTS for inhibitors of ROR gamma transcriptional activity. Nuclear receptor ROR-gamma (Mus musculus), P51450. Drosophila S2 Gal4-RORgamma UAS-luciferase reporter, 20 h. Potency, µM (top dose mostly 53.6 µM), inactives show top-dose activity change, negative = inhibition, hits mostly inhibitors. hit rate 5.4% among 310,000. AID 2551, 2010; further: nearly all actives have a fitted effect of over 60% in size
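Drosophila S2 cells stably expressing Gal4-DBD/mouse RORγ fusion under metallothionein promoter plus UAS-luciferase; compound 1 h, then 700 uM CuSO4 induction for 20 h at ambient temperature; inhibition read as reduced luminescence.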
TDP1 cell noCPT = qHTS for Inhibitors of human tyrosyl-DNA phosphodiesterase 1 (TDP1): qHTS in cells in absence of CPT. hit rate 15% among 420,000. AID 686978, 2013. DT40 Tdp1-/- hTDP1 cells, no CPT, ATP luminescence, 48 h. Potency, µM (highest dose often 46.2 µM), without a hit: at the highest dose activity change, negative = growth inhibition, usual class: inhibitors; further: nearly all actives have a fitted effect of over 55% in size
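Seeded 400 DT40-hTDP1 cells/well (vehicle DMSO, no 20 nM CPT); pinned compounds; ≥48 hr at 37 °C; CellTiter-Glo luminescence as viability measure.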
ALOX12 inh = Primary qHTS assay for inhibitors of human arachidonate 12S-lipoxygenase (ALOX12): Round 2 | Polyunsaturated fatty acid lipoxygenase ALOX12 (Homo sapiens), P18054 | purified 12hLO, xylenol orange hydroperoxide absorbance | Potency, µM (doses to about 108 µM), for inactives: at the top dose activity change, negative = inhibition, usual class: inhibitors | hit rate 1.1% among 580,000
Target sequence (P18054 whole entry, looked up): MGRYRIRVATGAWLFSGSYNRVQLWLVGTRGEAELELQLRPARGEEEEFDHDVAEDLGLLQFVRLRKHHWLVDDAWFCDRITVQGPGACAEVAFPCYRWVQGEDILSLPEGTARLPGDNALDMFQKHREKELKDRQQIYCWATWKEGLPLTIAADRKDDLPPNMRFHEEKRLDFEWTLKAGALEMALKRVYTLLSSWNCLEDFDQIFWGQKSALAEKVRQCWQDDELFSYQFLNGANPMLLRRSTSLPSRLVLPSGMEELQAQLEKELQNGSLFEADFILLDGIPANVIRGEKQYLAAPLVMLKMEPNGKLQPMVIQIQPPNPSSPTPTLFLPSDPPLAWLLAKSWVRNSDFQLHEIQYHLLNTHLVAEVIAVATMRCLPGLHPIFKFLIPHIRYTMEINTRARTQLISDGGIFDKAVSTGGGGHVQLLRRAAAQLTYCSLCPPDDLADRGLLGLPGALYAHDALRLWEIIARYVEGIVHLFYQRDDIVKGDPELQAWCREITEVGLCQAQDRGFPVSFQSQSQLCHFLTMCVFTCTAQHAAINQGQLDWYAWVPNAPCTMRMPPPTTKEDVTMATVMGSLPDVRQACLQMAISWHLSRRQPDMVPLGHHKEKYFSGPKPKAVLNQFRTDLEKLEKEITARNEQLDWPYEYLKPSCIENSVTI
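Hydroperoxide product was detected by ferrous iron/xylenol orange as the 573 to 405 nm absorbance ratio. Arachidonic acid at 40 uM (final) was turned over for 30 min at room temperature by 150 nM human 12hLO, pH 7.0 Hepes buffer, after 15 min compound preincubation.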
ELG1 repair inh = qHTS screen for small molecules that inhibit ELG1-dependent DNA repair in human embryonic kidney (HEK293T) cells expressing luciferase-tagged ELG1 | HEK293T ELG1-luciferase reporter, luminescence, 16 h; DNA damage induced by 5-fluorouridine | Potency, µM (titrated, usually from 46.1 µM), inactives show at the top dose activity change, negative = inhibition, most hits filed as inhibitors | hit rate 2.3% among 330,000 | AID 504467, 2011; further: nearly all actives have a fitted effect of over 55% in size
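Overnight (16 hr) co-exposure of 2,000 cells/well to 5-fluorouridine and compound at 37 °C preceded detection. Luciferase was quantified via ONE-Glo luminescence; loss of signal denotes inhibition.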
TDP1 cell CPT = qHTS for Inhibitors of human tyrosyl-DNA phosphodiesterase 1 (TDP1): qHTS in cells in presence of CPT. AID 686979, 2013. hit rate 12% among 420,000. Potency, µM (titrated, usually from 46.2 µM), for inactives: at the highest dose activity change, negative = growth inhibition, usual class: inhibitors. chicken DT40 Tdp1-/-;hTDP1 cells + 20 nM CPT, ATP luminescence, 48 h; further: nearly all actives have a fitted effect of over 55% in size
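Chicken DT40 Tdp1-/- cells complemented with human TDP1, 400 cells/well, exposed to compounds plus 20 nM camptothecin for at least 48 h at 37 C; viability read as ATP content by CellTiter-Glo luminescence.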
An asterisk follows results filed as active; [ ] = dose if it differs, or a comment. Sampled rows, rich in hits. Any-hit rate of the full collection: about 15%. The call rests on the fitted dose curve; in most records, active means well fitted curve in the direction sought with a large enough effect; inconclusive means small, poorly fitted or top-dose-only effect, or another doubt; inactive means no such curve, though single readings can be large; an effect the other way counts as inactive or inconclusive. On the % scale 0 is the no-effect control and ±100 the full control effect; potency means the concentration at half of the fitted maximal effect.

`COC(=O)c1sccc1NC(=O)CN(C)NS(=O)(=O)c1ccc([N+](=O)[O-])cc1` gave Gal4-VP16 FLuc -4%, RORg inh -1%, TDP1 cell noCPT inconclusive, ALOX12 inh inconclusive, ELG1 repair inh 29% and TDP1 cell CPT inconclusive.
For Oc1ccc(Cl)cc1-c1cc(-c2ccccc2)n[nH]1 the results were Gal4-VP16 FLuc 4.5µM*, RORg inh 1.4µM*, TDP1 cell noCPT inconclusive, ALOX12 inh inconclusive, ELG1 repair inh 19% and TDP1 cell CPT -27%.
Cc1cc(Cl)ccc1OCCCC(=O)NCCN1C(=O)S/C(=C\c2cccnc2)C1=O was read as Gal4-VP16 FLuc -33%, RORg inh 13%, TDP1 cell noCPT 16µM*, ALOX12 inh -20%, ELG1 repair inh inconclusive and TDP1 cell CPT inconclusive.
`CN1CCN(C(=O)CCNC(=O)Cn2ccc3ccccc3c2=O)CC1` gave Gal4-VP16 FLuc -3%, RORg inh 10%, TDP1 cell noCPT inconclusive, ALOX12 inh 0%, ELG1 repair inh -11% and TDP1 cell CPT 5%.
Screening C=CC[C@H]1CC(C)=C[C@H](CC=C)N1 returned Gal4-VP16 FLuc -6%, RORg inh -13%, TDP1 cell noCPT 1%, ALOX12 inh inconclusive, ELG1 repair inh 17% and TDP1 cell CPT 13%.
`COc1ccc(-c2noc(-c3cccnc3N3CCN(c4ccc(OC)cc4)CC3)n2)cc1` gave TDP1 cell noCPT 8.2µM*, ALOX12 inh -20% and TDP1 cell CPT 15µM*.
Screening Cn1cnnc1SCC(=O)Nc1ccc2nc(SCc3cccc4ccccc34)sc2c1 returned Gal4-VP16 FLuc 0%, RORg inh inconclusive, TDP1 cell noCPT inconclusive, ALOX12 inh 127%, ELG1 repair inh -19% and TDP1 cell CPT 23µM*.
Screening CN1c2cc(C(=O)Nc3ccc(C(F)(F)F)cc3)ccc2C(=O)N2CCCCC21 (stereo not drawn) returned ALOX12 inh 25%.
`c1ccc(Nc2nc(CSc3nnnn3C3CCCC3)cs2)cc1` gave ALOX12 inh -14%.
Screening O=C(COc1ccc(F)cc1)N1CC(c2noc(COc3ccccc3)n2)C1 returned ALOX12 inh 13%.
CCNc1nc(NCC)nc(N/N=C/c2ccc(N(C)C)cc2)n1 was read as Gal4-VP16 FLuc inconclusive, RORg inh 7.9µM*, TDP1 cell noCPT inconclusive, ALOX12 inh 5%, ELG1 repair inh 17% and TDP1 cell CPT inconclusive.
Screening CCOC(=O)c1ccccc1NC(=O)Cc1ccc(S(=O)(=O)N2CCCC2)s1 returned TDP1 cell noCPT inconclusive, ALOX12 inh -12%, ELG1 repair inh 26µM* and TDP1 cell CPT inconclusive.
For Nc1nc2c(s1)C(c1cccc(OCc3cccc(F)c3)c1)CC(=O)N2 (stereo not drawn) the results were ALOX12 inh 3.5µM*.
For O=C(c1ccc(Cl)c([N+](=O)[O-])c1)N(Cc1ccccc1)C1CCS(=O)(=O)C1 (stereo not drawn) the results were Gal4-VP16 FLuc 11%, RORg inh 24%, TDP1 cell noCPT inconclusive, ALOX12 inh 11%, ELG1 repair inh 4% and TDP1 cell CPT -18%.
For COc1ccc(C(=O)N2CCC(c3ccncc3)CC2)cc1OC the results were TDP1 cell noCPT -8%, ALOX12 inh -2% and TDP1 cell CPT -26%.
For CC1CC(C)CN(CCCNC(=O)c2ccc3c(c2)N(Cc2ccccc2)C(=O)c2ccccc2S3=O)C1 (stereo not drawn) the results were Gal4-VP16 FLuc -17%, RORg inh 11µM*, TDP1 cell noCPT inconclusive, ALOX12 inh -10%, ELG1 repair inh 0% and TDP1 cell CPT inconclusive.
